TGFb inhibitor = blocks TGF-b signaling; HepG2 CAGA-GFP TGF-b/SMAD3 reporter, GFP fluorescence, 18 h; TGF-beta stimulated, 500 pg/mL final; Potency, µM (titrated, usually from 46.1 µM), inactives show top-dose activity, negative = inhibition, most hits filed as inhibitors; 410,000 tested, 1.2% active; AID 588855; note: potency is the fitted concentration of half-maximal effect; % is set by controls: 0 for no effect and ±100 for the full control effect; nearly all actives have a fitted effect of over 65% in size
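Read-out: total well GFP (ex488/em500-530) summed from mean per-cell fluorescence. Cells: HEPG2 CAGA-GFP, 1% FBS DMEM, 18 h at 37 degrees C with 500 pg/mL final TGF-beta. Unstimulated wells served as the full-inhibition control; stimulated DMSO wells = 0%.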
HepG2 tox-1 = kills HepG2 cells in TGF-b inhibitor counter-screen; HepG2 CAGA-GFP viability, ATP luminescence, 18 h; Potency, µM (top dose mostly 46.1 µM), for the others: top-dose activity change, negative = cytotoxicity, actives largely listed as cytotoxic; 410,000 tested, 0.76% active; note: potency is the fitted concentration of half-maximal effect
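HepG2 CAGA-GFP cells (1000/well, DMEM with 1% FBS) received compound, then TGF-beta at 500 pg/mL final, and were incubated 18 hours at 37 degrees C. Viability was read by CellTiter-Glo luminescence. Media-only wells were set as complete cell-killing and DMSO as no toxicity.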
TDP1 cell noCPT = qHTS for Inhibitors of human tyrosyl-DNA phosphodiesterase 1 (TDP1): qHTS in cells in absence of CPT | Potency, µM (titrated, usually from 46.2 µM), without a hit: at the highest dose activity change, negative = growth inhibition, hits mostly inhibitors | DT40 Tdp1-/- hTDP1 cells, no CPT, ATP luminescence, 48 h | 420,000 tested, 15% active; note: potency is the fitted concentration of half-maximal effect; % is set by controls: 0 for no effect and ±100 for the full control effect; nearly all actives have a fitted effect of over 55% in size
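Cells were dispensed at 400 per well, compounds added by pin tool, plates incubated ≥48 hr at 37 °C, then CellTiter-Glo added for 30 min at room temperature before luminescence reading. Line: DT40 Tdp1-/- complemented with hTDP1; camptothecin omitted.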
ASM inhibitor = blocks human secretory acid sphingomyelinase. P17405. placental ASM, HMU-PC fluorogenic substrate, 60 min. Potency, µM (titrated, usually from 57.5 µM), without a hit: at the highest dose activity change, negative = inhibition, actives largely listed as inhibitors. 340,000 tested, 0.006% active. AID 504937; note: potency is the fitted concentration of half-maximal effect
Target sequence (P17405 47-631 limits assumed): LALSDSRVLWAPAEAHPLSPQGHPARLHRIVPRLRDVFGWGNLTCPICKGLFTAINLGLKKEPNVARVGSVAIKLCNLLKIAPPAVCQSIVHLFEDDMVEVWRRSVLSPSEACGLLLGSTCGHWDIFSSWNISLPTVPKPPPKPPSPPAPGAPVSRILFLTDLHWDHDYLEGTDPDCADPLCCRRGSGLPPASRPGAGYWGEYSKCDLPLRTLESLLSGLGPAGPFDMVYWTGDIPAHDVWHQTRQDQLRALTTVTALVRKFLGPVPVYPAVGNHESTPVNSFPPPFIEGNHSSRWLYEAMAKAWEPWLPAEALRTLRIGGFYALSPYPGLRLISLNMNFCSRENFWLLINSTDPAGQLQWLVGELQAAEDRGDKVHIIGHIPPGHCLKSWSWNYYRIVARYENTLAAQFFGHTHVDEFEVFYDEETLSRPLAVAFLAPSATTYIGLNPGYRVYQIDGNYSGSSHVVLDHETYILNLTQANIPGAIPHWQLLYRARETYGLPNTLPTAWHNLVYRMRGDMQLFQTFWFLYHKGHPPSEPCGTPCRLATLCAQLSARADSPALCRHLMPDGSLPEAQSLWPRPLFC
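Fluorogenic HMU-PC substrate (9 uM final) is turned over by placental ASM in 60 min at 37 C after a 10 min compound preincubation. Reaction ended by alkaline stop (pH 10), with fluorescence read at 386/447 nm.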
DT40 TDP1 CPT = growth inhibition of DT40 Tdp1-/-;hTDP1 cells with camptothecin (screen for TDP1 inhibitors) | chicken DT40 Tdp1-/-;hTDP1 cells + 20 nM CPT, ATP luminescence, 48 h | Potency, µM (series often up to 46.2 µM), for the others: at the highest dose activity change, negative = growth inhibition, hits mostly inhibitors | 420,000 tested, 12% active | AID 686979; note: potency is the fitted concentration of half-maximal effect; % is set by controls: 0 for no effect and ±100 for the full control effect; nearly all actives have a fitted effect of over 55% in size
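Chicken DT40 Tdp1-/- cells stably complemented with human TDP1 were seeded at 400 cells/well in medium containing 20 nM camptothecin, exposed to pin-transferred compounds, and grown at 37 °C for at least 48 hr. Viability was read as ATP luminescence.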
IL1B secr inh = blocks inflammasome-driven IL-1 beta release; 360,000 tested, 4.7% active; activity change, % at 57.5 µM; AID 743279; THP-1 LPS/ATP IL-1B secretion, AlphaLISA, 16 h; active compounds read low; in the data active = activity change below about -50%; inconclusive = mostly about -30% to -49%; note: % is set by controls: 0 for no effect and ±100 for the full control effect
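Secreted IL-1B measured by AlphaLISA bead assay after 16 h compound exposure of THP-1 cells; compounds (final up to 57.5 uM) added 1 h before LPS (250 ng/mL) and ATP (1.25 mM) stimulation; lower signal means less secretion.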
TGFb CAGA inh = TGF-b pathway inhibition, cherry-pick retest; shares compounds with TGFb inhibitor; Potency, µM (doses to about 46.1 µM), for inactives: top-dose activity, negative = inhibition, most hits filed as inhibitors; HepG2 CAGA-GFP TGF-b reporter, GFP fluorescence, 18 h; cells stimulated with TGF-beta, 500 pg/mL; 1,600 tested, 63% active; note: potency is the fitted concentration of half-maximal effect; % is set by controls: 0 for no effect and ±100 for the full control effect; nearly all actives have a fitted effect of over 65% in size
HepG2 tox-2 = toxic to HepG2 cells in TGF-b counterscreen; HepG2 CAGA-GFP viability, ATP luminescence, 18 h; cells stimulated with TGF-beta, 500 pg/mL; shares compounds with TGFb inhibitor; 1,600 tested, 27% active; Potency, µM (series often up to 46.1 µM), inactives show top-dose activity, negative = cytotoxicity, hits mostly inhibitors; note: potency is the fitted concentration of half-maximal effect; % is set by controls: 0 for no effect and ±100 for the full control effect; nearly all actives have a fitted effect of over 70% in size
CCL64 TGFb inh = blocks TGF-b signaling in CCL64 reporter cells. shares compounds with TGFb inhibitor. AID 720536. 1,600 tested, 41% active. Potency, µM (series often up to 46.1 µM), for the others: top-dose activity, negative = inhibition, hits mostly inhibitors. CCL64 CAGA-GFP reporter, TGF-b stimulated, GFP fluorescence, 18 h; note: potency is the fitted concentration of half-maximal effect; nearly all actives have a fitted effect of over 65% in size
COP TGFb inh = validation of TGF-b inhibitors in HepG2 COP promoter reporter | shares compounds with TGFb inhibitor | HepG2 COP-GFP TGF-b reporter, GFP fluorescence, 18 h; cells stimulated by added recombinant TGF-beta | Potency, µM (highest dose often 46.1 µM), inactives show at the highest dose activity, negative = inhibition, hits mostly inhibitors | 1,600 tested, 3% active; note: potency is the fitted concentration of half-maximal effect; nearly all actives have a fitted effect of over 70% in size
* hit, by the source's call; u = inconclusive; x = no result given. Shown are actives, neighbours in structure and some others; about 19% of the full set was active somewhere. Unless noted, calls come from the whole dose curve; as a rule, active = well fitted curve in the direction sought with a large enough effect; inconclusive = small, poorly fitted or top-dose-only effect, or another doubt; inactive = no such curve, though single readings can be large; an effect the other way counts as inactive or inconclusive.

SMILES | TGFb inhibitor | HepG2 tox-1 | TDP1 cell noCPT | ASM inhibitor | DT40 TDP1 CPT | IL1B secr inh | TGFb CAGA inh | HepG2 tox-2 | CCL64 TGFb inh | COP TGFb inh
Cc1ccc(CCNC(=O)C2CCN(c3nnc(C)c4c(C)n(-c5ccccc5)nc34)CC2)cc1 | -4% | -10% | -14% | x | u | x | x | x | x | x
Cc1ccccc1C(=O)N1CCN(c2ccc(NC(=O)c3ccc([N+](=O)[O-])o3)cc2)CC1 | 3.2µM* | 1.1µM* | 2.3µM* | -2% | 5.2µM* | -95* | 6.5µM* | 16µM* | -7% | u
Cc1nccn1CC(=O)N/N=C/c1cccs1 | 8% | 2% | 0% | 1% | 7% | 20 | x | x | x | x
CC(C)(C)OC(=O)N1CCC(c2c(C(=O)N3CCCCC3)cnn2-c2ccc(F)cc2)CC1 | -8% | -1% | u | x | 0% | x | x | x | x | x
CC(Sc1nnc(N)s1)C(=O)NCc1ccc2c(c1)OCO2 (stereo not drawn) | u | 9% | -1% | 1% | 2% | -9 | x | x | x | x
COc1ccc(C(=O)OCc2cc(=O)oc3cc(C)ccc23)cc1S(=O)(=O)N1CCOCC1 | 12% | -2% | u | x | -22% | -22 | x | x | x | x
COc1ccc(NC(=O)NC2(C(=O)N3CCCCC3)CCCCC2)cc1 | 1% | -3% | u | 0% | u | 23 | x | x | x | x
COc1ccc2cc([C@H](C)C(=O)N(C)Cc3ccccc3N3CCCC3)ccc2c1 | 10µM* | -30% | 26µM* | 42% | 23µM* | -8 | 8.2µM* | u | u | 34%
Cc1ccc(C(=O)Nc2ccc(N3CCN(C)CC3)cc2)c(Cl)c1 | -6% | -12% | -8% | 3% | -10% | u | x | x | x | x
CCOC(=O)c1c(-c2cccs2)csc1N | u | -17% | 3% | -2% | 2% | -5 | -8% | -2% | 5% | 0%
CCc1ccc(CN(C)CC(=O)Nc2ccccc2[N+](=O)[O-])cc1 | -12% | -10% | u | -3% | u | 5 | x | x | x | x
CCCCN1C(=O)C(CC(=O)NCc2cccs2)CC(C(=O)N(C(C)C)C(C)C)=C1C (stereo not drawn) | -2% | 0% | -33% | x | -25% | 8 | x | x | x | x
O=S(=O)(Nc1cc(Sc2cccc3cccnc23)c(O)c2ccccc12)c1ccc(F)cc1 | 0.79µM* | 1.1µM* | 0.92µM* | -14% | 0.58µM* | -98* | 12µM* | 15µM* | 2.6µM* | 31%
CC1(C(=O)Nc2ccc3c(c2)OCO3)CCN1C(=O)CCC1CCCC1 (stereo not drawn) | 5% | -14% | u | x | u | 0 | x | x | x | x
Cc1ccc(Nc2nc(-c3ccncc3)nc3ccccc23)cc1 | 8% | -12% | u | 60% | 10% | x | 5% | u | -9% | 22%
COc1ccc(CNC(=O)[C@@H]2CCCN2C(=O)[C@@H]2Cc3ccccc3CN2C(=O)OC(C)(C)C)cc1 | 11µM* | -7% | u | 0% | -29% | -3 | 13µM* | -17% | 12% | -6%
NC(Cc1ccc(C(F)(F)F)cc1)c1csc(NC(=O)Nc2ccccc2Cc2ccccc2)n1 (stereo not drawn) | 3.2µM* | 6.3µM* | 23µM* | x | u | -61* | u | u | 15µM* | u
O=C(OC(C(=O)Nc1cc(Cl)cc(Cl)c1)c1ccccc1)C1=COCCO1 (stereo not drawn) | 16µM* | -14% | 18µM* | 6% | u | -51* | u | u | 18µM* | 43%
CC(=O)N(C(C)=O)c1nc(-c2ccccc2)cn1/N=C/c1cccc([N+](=O)[O-])c1 | -15% | 3% | -23% | -5% | 2% | 13 | x | x | x | x
CCOC(=O)c1[nH]c(CO)c(C(=O)OCC)c1C | 6% | -5% | 3% | 1% | 14% | -2 | x | x | x | x
O=C(COc1cccc2ccccc12)Nc1ccc(Cl)cc1C(=O)O | 11µM* | -17% | u | 26% | u | 56 | 16µM* | 8.2µM* | u | 55%
O=C(Nc1nc(-c2ccccn2)cs1)c1ccc([N+](=O)[O-])o1 | 8.9µM* | -58% | 2.6µM* | 3% | 4.1µM* | 41 | 15µM* | 16µM* | u | 17%
NC1=C(Br)C(=O)c2ncccc2C1=O | 2.8µM* | 2.8µM* | 1.6µM* | -2% | 0.65µM* | -98* | 1.2µM* | 3.3µM* | 4.6µM* | 4.6µM*
Cc1ccc(-c2nc3cnccn3c2Nc2ccc3c(c2)OCO3)cc1 | u | -24% | u | -8% | u | 85 | x | x | x | x
O=C1CC2c3ccccc3C1C1C(=O)N(CCO)C(=O)C21 (stereo not drawn) | u | -8% | u | 7% | -10% | -6 | x | x | x | x

Screening data: PubChem BioAssay, National Center for Advancing Translational Sciences (NCATS)
